# Test results from PubChem BioAssay (EPA / NIEHS).
# The source made the active and inactive calls. Rule for the calls: active = hit-call score of the fitted dose curve at least 0.9, where 1 is the maximum; inactive = score below 0.9.
# Columns and labels:
# Conditions in all cases: mRNA level, 48 h; actives raise or lower the signal
# [1] = read-out: Peroxisomal acyl-coenzyme A oxidase 1 (ACOX1) gene, ACOX1 (gene 51); assay: LTEA_HepaRG_ACOX1: Life Technologies and Expression Analysis (LTEA) Assay for Peroxisomal acyl-coenzyme A oxidase 1 (ACOX1) gene using HepaRG (AID 2283467)
# Method in brief: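 HepaRG, 48 h chemical exposure, 8-pt half-log series from 100 uM top, 0.5% DMSO vehicle, duplicates. Readout: ACOX1 mRNA by Fluidigm qRT-PCR, housekeeping-normalized; bidirectional fit vs DMSO baseline.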
# [2] = read-out: Alkaline Phosphatase, Placental (ALPP) gene, ALPP (gene 250); assay: LTEA_HepaRG_ALPP: Life Technologies and Expression Analysis (LTEA) Assay for Alkaline Phosphatase, Placental (ALPP) gene using HepaRG (AID 2283468)
# Method in brief: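 HepaRG cells plated 48 h, then exposed in duplicate for 48 h in serum-free induction medium to 8-point half-log series from 100 uM in 0.5% DMSO. ALPP mRNA by TaqMan qRT-PCR, normalized to ACTB/GAPDH/POLR2A; bidirectional fit versus DMSO.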
# [3] = read-out: Bcl-2 (BAD) gene, BAD (gene 572); assay: LTEA_HepaRG_BAD: Life Technologies and Expression Analysis (LTEA) Assay for Bcl-2 (BAD) gene using HepaRG (AID 2283469)
# Method in brief: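 HepaRG, 48 h exposure, 8-pt half-log curve from 100 uM in 0.5% DMSO, duplicates. Readout: TaqMan qRT-PCR for BAD mRNA, housekeeping-normalised (ACTB/GAPDH/POLR2A); gain or loss fitted against DMSO baseline.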
# [4] = read-out: Bcl-2 (BAX) gene, BAX (gene 581); assay: LTEA_HepaRG_BAX: Life Technologies and Expression Analysis (LTEA) Assay for Bcl-2 (BAX) gene using HepaRG (AID 2283470)
# Method in brief: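 Cells were thawed, plated for 48 h, moved to serum-free induction medium and dosed for 48 h (highest concentration 100 uM, half-log steps, 0.5% DMSO). Total RNA was then analysed for BAX expression by qRT-PCR.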
# [5] = read-out: adenosine kinase (ADK) gene, ADK (gene 132); assay: LTEA_HepaRG_ADK: Life Technologies and Expression Analysis (LTEA) Assay for adenosine kinase (ADK) gene using HepaRG (AID 2283471)
# Method in brief: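 Read-out is ADK transcript level measured by qRT-PCR and normalised to three housekeeping genes. Cells are human HepaRG, dosed for 48 h at up to 100 uM in 0.5% DMSO. Gain or loss of signal is fitted against DMSO controls.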
# [6] = read-out: Alpha-fetoprotein (AFP) gene, AFP (gene 174); assay: LTEA_HepaRG_AFP: Life Technologies and Expression Analysis (LTEA) Assay for Alpha-fetoprotein (AFP) gene using HepaRG (AID 2283472)
# Method in brief: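 Chemicals were tested on differentiated HepaRG cells for 48 hours at eight concentrations up to 100 uM, with 0.5% DMSO as vehicle. AFP expression was then quantified by qRT-PCR and analyzed for gain or loss relative to DMSO.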
# [7] = read-out: BCL2L11 (gene 10018); assay: LTEA_HepaRG_BCL2L11: Life Technologies and Expression Analysis (LTEA) Assay for Bcl-2 (BCL2L11) gene using HepaRG (AID 2283473)
# Method in brief: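 Differentiated human HepaRG cells were exposed 48 h in serum-free induction medium to eight half-log concentrations up to 100 uM in 0.5% DMSO, in duplicate. BCL2L11 mRNA was quantified by TaqMan qRT-PCR, normalized to ACTB, GAPDH and POLR2A; induction or repression fitted versus DMSO.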
# [8] = read-out: Apolipoprotein A-V (APOA5) gene, APOA5 (gene 116519); assay: LTEA_HepaRG_APOA5: Life Technologies and Expression Analysis (LTEA) Assay for Apolipoprotein A-V (APOA5) gene using HepaRG (AID 2283474)
# Method in brief: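 Differentiated HepaRG cells in serum-free induction medium, exposed 48 h in duplicate to eight half-log concentrations topping at 100 uM (0.5% DMSO). APOA5 mRNA by Fluidigm TaqMan qRT-PCR, normalized to ACTB, GAPDH and POLR2A; bidirectional fit versus DMSO.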
# [9] = read-out: Apoptosis regulator Bcl-2 (Homo sapiens) (UniProt P10415); assay: LTEA_HepaRG_BCL2: Life Technologies and Expression Analysis (LTEA) Assay for Bcl-2 gene using HepaRG (AID 2283475)
# Method in brief: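 Plated human HepaRG cells are exposed to test chemicals for 48 h across eight concentrations from 100 uM downward in half-log steps (0.5% DMSO). BCL2 expression is then measured by qRT-PCR with housekeeping normalisation and fitted bidirectionally against vehicle.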
# [10] = read-out: Bcl-2 (BID) gene, BID (gene 637); assay: LTEA_HepaRG_BID: Life Technologies and Expression Analysis (LTEA) Assay for Bcl-2 (BID) gene using HepaRG (AID 2283476)
# Method in brief: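 Cells are plated, cultured 48 h, switched to serum-free induction medium, then dosed 48 h (100 uM top, half-log steps, 0.5% DMSO). RNA is isolated and BID expression read by qRT-PCR.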
# [11] = read-out: Caspase-3 (Homo sapiens) (UniProt P42574); assay: LTEA_HepaRG_CASP3: Life Technologies and Expression Analysis (LTEA) Assay for cysteine-aspartic acid protease (CASP3) using HepaRG (AID 2283477)
# Method in brief: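 Differentiated HepaRG cells, plated 48 h, were treated in duplicate in serum-free induction medium for 48 h with eight half-log concentrations up to 100 uM in 0.5% DMSO. CASP3 mRNA measured by qRT-PCR, normalized to ACTB, GAPDH, POLR2A.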
# [12] = read-out: Cytochrome P450 (CYP1A2), CYP1A2 (gene 1544); assay: LTEA_HepaRG_CYP1A2: Life Technologies and Expression Analysis (LTEA) Assay for Cytochrome P450 (CYP1A2) using HepaRG (AID 2283479)
# Method in brief: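 Differentiated human HepaRG cells in serum-free induction medium exposed 48 hours in duplicate to 8 half-log concentrations from 100 uM, 0.5% DMSO. CYP1A2 mRNA quantified by qRT-PCR, normalized to ACTB, GAPDH and POLR2A; bidirectional fitting versus DMSO.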
# [13] = read-out: cysteine-aspartic acid protease (CASP8), CASP8 (gene 841); assay: LTEA_HepaRG_CASP8: Life Technologies and Expression Analysis (LTEA) Assay for cysteine-aspartic acid protease (CASP8) using HepaRG (AID 2283480)
# Method in brief: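 qRT-PCR readout of CASP8 mRNA, normalized to three housekeeping genes, after 48 h chemical exposure of HepaRG cells; 8-point half-log series, top 100 uM, 0.5% DMSO vehicle. Bidirectional curve fitting against DMSO baseline.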
# [14] = read-out: Cytochrome P450 (CYP2B6), CYP2B6 (gene 1555); assay: LTEA_HepaRG_CYP2B6: Life Technologies and Expression Analysis (LTEA) Assay for Cytochrome P450 (CYP2B6) using HepaRG (AID 2283481)
# Method in brief: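 Differentiated human HepaRG cells in serum-free induction medium, dosed in duplicate for 48 h over 8 half-log concentrations topping at 100 uM (0.5% DMSO). CYP2B6 mRNA measured by TaqMan qRT-PCR, normalized to ACTB, GAPDH, POLR2A; bidirectional fit versus DMSO.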
# [15] = read-out: Cytochrome P450 2C19 (Homo sapiens) (UniProt P33261); assay: LTEA_HepaRG_CYP2C19: Life Technologies and Expression Analysis (LTEA) Assay for CYP2C19 using HepaRG (AID 2283482)
# Method in brief: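 Differentiated HepaRG cells in serum-free induction medium exposed 48 h in duplicate, 8 concentrations from 100 uM by half-log steps in 0.5% DMSO. CYP2C19 mRNA measured by TaqMan qRT-PCR, normalized to ACTB, GAPDH, POLR2A. Bidirectional fit versus DMSO.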
# [16] = read-out: CYP2C8 (gene 1558); assay: LTEA_HepaRG_CYP2C8: Life Technologies and Expression Analysis (LTEA) Assay for CYP2C8 using HepaRG (AID 2283483)
# Method in brief: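 HepaRG (human liver line), 48 h chemical exposure, 8-pt half-log series from 100 uM, 0.5% DMSO vehicle. Readout: CYP2C8 transcript by qRT-PCR, housekeeping-normalized. Bidirectional fit vs DMSO baseline.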
# [17] = read-out: CYP2C9 (gene 1559); assay: LTEA_HepaRG_CYP2C9: Life Technologies and Expression Analysis (LTEA) Assay for CYP2C9 using HepaRG (AID 2283484)
# Method in brief: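 HepaRG, 48 h dosing, 8-pt half-log series, top 100 uM, 0.5% DMSO vehicle. Read-out: CYP2C9 transcript by TaqMan qRT-PCR, housekeeping-normalized (ACTB/GAPDH/POLR2A). Gain or loss fitted vs DMSO baseline.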
# [18] = read-out: CYP2E1 (gene 1571); assay: LTEA_HepaRG_CYP2E1: Life Technologies and Expression Analysis (LTEA) Assay for CYP2E1 using HepaRG (AID 2283485)
# Method in brief: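 Readout is qRT-PCR of CYP2E1 mRNA, normalized to three housekeeping genes and fitted bidirectionally against 0.5% DMSO. HepaRG cells were dosed 48 h at eight concentrations, highest 100 uM with half-log dilutions.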
# [19] = read-out: CYP4A11 (gene 1579); assay: LTEA_HepaRG_CYP4A11: Life Technologies and Expression Analysis (LTEA) Assay for CYP4A11 using HepaRG (AID 2283486)
# Method in brief: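 Differentiated HepaRG cells, 48 h after plating, exposed in duplicate for 48 h to 8 half-log concentrations up to 100 uM in 0.5% DMSO in serum-free induction medium. CYP4A11 mRNA measured by TaqMan qRT-PCR, normalized to ACTB, GAPDH and POLR2A.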
# [20] = read-out: Cytochrome P450 (CYP24A1), CYP24A1 (gene 1591); assay: LTEA_HepaRG_CYP24A1: Life Technologies and Expression Analysis (LTEA) Assay for Cytochrome P450 (CYP24A1) using HepaRG (AID 2283478)
# Method in brief: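 HepaRG cells plated 48 h, then exposed in duplicate in serum-free induction medium for 48 h to 8-point half-log series from 100 uM in 0.5% DMSO. CYP24A1 mRNA by Fluidigm qRT-PCR, normalized to ACTB, GAPDH, POLR2A; bidirectional fit versus DMSO.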
# Apoptosis regulator Bcl-2 (Homo sapiens), sequence (P10415 whole entry, looked up): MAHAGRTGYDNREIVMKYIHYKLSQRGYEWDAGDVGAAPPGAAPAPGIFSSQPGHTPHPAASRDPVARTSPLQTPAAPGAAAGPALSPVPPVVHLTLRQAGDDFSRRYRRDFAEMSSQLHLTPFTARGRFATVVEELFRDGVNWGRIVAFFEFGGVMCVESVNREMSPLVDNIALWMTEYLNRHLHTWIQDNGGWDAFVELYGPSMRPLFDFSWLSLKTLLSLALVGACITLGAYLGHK
# Caspase-3 (Homo sapiens), sequence (P42574 whole entry, looked up): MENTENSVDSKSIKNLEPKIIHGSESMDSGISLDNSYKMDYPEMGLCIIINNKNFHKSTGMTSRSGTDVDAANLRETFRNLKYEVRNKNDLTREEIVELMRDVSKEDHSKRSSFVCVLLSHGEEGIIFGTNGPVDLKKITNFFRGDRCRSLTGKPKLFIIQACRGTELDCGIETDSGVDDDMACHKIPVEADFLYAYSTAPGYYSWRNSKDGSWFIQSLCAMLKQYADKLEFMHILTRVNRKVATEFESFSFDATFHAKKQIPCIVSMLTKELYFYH
# Cytochrome P450 2C19 (Homo sapiens), sequence (P33261 whole entry, looked up): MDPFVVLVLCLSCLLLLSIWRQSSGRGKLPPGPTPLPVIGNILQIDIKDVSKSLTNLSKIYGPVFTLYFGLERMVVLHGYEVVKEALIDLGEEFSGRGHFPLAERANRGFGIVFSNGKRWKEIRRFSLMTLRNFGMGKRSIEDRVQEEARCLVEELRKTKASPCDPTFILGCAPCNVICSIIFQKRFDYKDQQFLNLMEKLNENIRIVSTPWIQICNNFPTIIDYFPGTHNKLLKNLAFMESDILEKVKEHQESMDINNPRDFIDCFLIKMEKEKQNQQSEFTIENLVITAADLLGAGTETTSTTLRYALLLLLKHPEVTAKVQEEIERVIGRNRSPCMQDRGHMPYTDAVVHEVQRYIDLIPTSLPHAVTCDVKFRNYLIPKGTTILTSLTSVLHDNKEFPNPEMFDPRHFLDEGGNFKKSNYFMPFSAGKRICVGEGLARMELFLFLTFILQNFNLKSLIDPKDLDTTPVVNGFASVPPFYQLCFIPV
smiles,measurement,setting,value
Cc1cccc([N+](=O)[O-])c1C,outcome,[1],inactive
same,outcome,[2],inactive
same,outcome,[3],inactive
same,outcome,[4],inactive
same,outcome,[5],inactive
same,outcome,[6],inactive
same,outcome,[7],inactive
same,outcome,[8],inactive
same,outcome,[9],inactive
same,outcome,[10],inactive
same,outcome,[11],inactive
same,outcome,[12],inactive
same,outcome,[13],inactive
same,outcome,[14],inactive
same,outcome,[15],inactive
same,outcome,[16],inactive
same,outcome,[17],inactive
same,outcome,[18],inactive
same,outcome,[19],inactive
O=C(O)CCCCC(=O)O,outcome,[1],inactive
same,outcome,[2],inactive
same,outcome,[3],inactive
same,outcome,[4],inactive
same,outcome,[5],inactive
same,outcome,[6],inactive
same,outcome,[7],inactive
same,outcome,[8],inactive
same,outcome,[9],inactive
same,outcome,[10],inactive
same,outcome,[11],inactive
same,outcome,[20],inactive
same,outcome,[12],inactive
same,outcome,[13],inactive
same,outcome,[14],inactive
same,outcome,[15],inactive
same,outcome,[16],inactive
same,outcome,[17],inactive
same,outcome,[18],inactive
same,outcome,[19],inactive
COCCOC[C@H](CC1(C(=O)NC2CCC(C(=O)O)CC2)CCCC1)C(=O)Oc1ccc2c(c1)CCC2 (some centres not stated),outcome,[1],inactive
same,outcome,[2],inactive
same,outcome,[3],inactive
same,outcome,[4],inactive
same,outcome,[5],inactive
same,outcome,[6],inactive
same,outcome,[7],inactive
same,outcome,[8],inactive
same,outcome,[9],inactive
same,outcome,[10],inactive
same,outcome,[11],inactive
same,outcome,[20],inactive
same,outcome,[12],inactive
same,outcome,[13],inactive
same,outcome,[14],inactive
same,outcome,[15],inactive
same,outcome,[16],inactive
same,outcome,[17],inactive
same,outcome,[18],inactive
same,outcome,[19],inactive
NCCO,outcome,[1],inactive
same,outcome,[2],inactive
same,outcome,[3],inactive
same,outcome,[4],inactive
same,outcome,[5],inactive
same,outcome,[6],inactive
same,outcome,[7],inactive
same,outcome,[8],inactive
same,outcome,[9],inactive
same,outcome,[10],inactive
same,outcome,[11],inactive
same,outcome,[20],inactive
same,outcome,[12],inactive
same,outcome,[13],inactive
same,outcome,[15],inactive
same,outcome,[16],inactive
same,outcome,[17],inactive
same,outcome,[18],inactive
same,outcome,[19],inactive
CCOC(=O)C(C)(C)Oc1ccc(Cl)cc1,outcome,[1],inactive
same,outcome,[2],inactive
same,outcome,[3],inactive
same,outcome,[4],inactive
same,outcome,[5],inactive
same,outcome,[6],inactive
same,outcome,[7],inactive
same,outcome,[8],inactive
same,outcome,[9],inactive
same,outcome,[10],inactive
same,outcome,[11],inactive
same,outcome,[20],inactive
same,outcome,[12],inactive
same,outcome,[13],inactive
same,outcome,[14],inactive
same,outcome,[16],inactive
same,outcome,[17],inactive
same,outcome,[18],inactive
same,AC50,[19],27.6 µM (active)
CCCCN(CCCC)CCCC,outcome,[1],inactive
same,outcome,[2],inactive
same,outcome,[3],inactive
same,outcome,[4],inactive
same,outcome,[5],inactive
same,outcome,[6],inactive
same,outcome,[7],inactive
same,outcome,[8],inactive
same,outcome,[9],inactive
same,outcome,[10],inactive
same,outcome,[11],inactive
same,outcome,[20],inactive
same,outcome,[12],inactive
same,outcome,[13],inactive
same,outcome,[14],inactive
same,outcome,[15],inactive
same,outcome,[16],inactive
same,outcome,[17],inactive
same,outcome,[18],inactive
same,outcome,[19],inactive
